11 compounds from ChEMBL document CHEMBL3988442, “University of Dundee, Small-Polar-MMV Screening Library” (2021) can be followed below.

For some of these results: Results with a measured potency or affinity are listed apart.

Common to all, as to parameters: scale not given: direction of the effect not stated beside the values
In assay [1] the target is Protein translocase subunit SecA (Escherichia coli (strain K12)) (UniProt P10408). The assay is described as follows: Assay to Identify E. coli SecA ATPase Inhibitors. Format: functional. As to conditions: 30 µM.
For assay [2], the target named is T1, Ubiquitin-activating enzyme e1, putative (Leishmania donovani (strain BPK282A1)) (UniProt E9BSI1).
T1 sequence (whole entry): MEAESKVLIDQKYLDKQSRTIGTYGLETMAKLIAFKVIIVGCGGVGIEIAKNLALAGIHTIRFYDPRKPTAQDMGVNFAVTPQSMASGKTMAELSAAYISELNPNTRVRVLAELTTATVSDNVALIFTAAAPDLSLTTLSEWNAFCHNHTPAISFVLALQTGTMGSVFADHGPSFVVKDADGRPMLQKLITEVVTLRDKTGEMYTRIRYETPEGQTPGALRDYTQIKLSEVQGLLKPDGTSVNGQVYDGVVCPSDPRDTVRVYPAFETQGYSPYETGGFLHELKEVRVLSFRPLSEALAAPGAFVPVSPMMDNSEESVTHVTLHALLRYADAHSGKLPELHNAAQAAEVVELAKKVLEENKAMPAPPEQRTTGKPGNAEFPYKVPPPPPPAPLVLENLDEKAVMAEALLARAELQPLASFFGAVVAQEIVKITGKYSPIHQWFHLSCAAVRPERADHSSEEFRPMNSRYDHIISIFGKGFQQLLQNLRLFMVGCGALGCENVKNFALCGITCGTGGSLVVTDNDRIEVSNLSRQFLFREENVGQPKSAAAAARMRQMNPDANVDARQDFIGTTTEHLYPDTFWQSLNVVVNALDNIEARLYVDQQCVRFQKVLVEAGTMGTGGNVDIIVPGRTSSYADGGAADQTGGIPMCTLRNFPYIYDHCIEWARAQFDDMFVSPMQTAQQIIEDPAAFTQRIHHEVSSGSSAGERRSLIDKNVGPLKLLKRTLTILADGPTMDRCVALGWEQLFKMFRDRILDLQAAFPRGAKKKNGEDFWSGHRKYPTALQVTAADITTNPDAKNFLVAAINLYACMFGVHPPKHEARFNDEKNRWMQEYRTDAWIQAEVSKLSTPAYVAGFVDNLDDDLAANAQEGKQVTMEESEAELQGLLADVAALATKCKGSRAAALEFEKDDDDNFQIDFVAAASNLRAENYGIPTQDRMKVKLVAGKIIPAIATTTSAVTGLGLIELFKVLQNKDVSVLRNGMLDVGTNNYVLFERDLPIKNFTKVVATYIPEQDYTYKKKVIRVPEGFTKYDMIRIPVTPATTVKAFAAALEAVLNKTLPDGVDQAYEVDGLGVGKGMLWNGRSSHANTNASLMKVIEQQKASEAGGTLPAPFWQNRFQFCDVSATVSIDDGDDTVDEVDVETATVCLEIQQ
The assay is described as follows: Leishmania donovani Ubiquitin Activating Enzyme (LdE1). Type of assay: functional. The settings on record: 30 µM.

Assay [3] deals with AMP-activated protein kinase, AMPK (Homo sapiens) (UniProt P54646+O43741+P54619+Q9UGJ0+Q9Y478+Q13131+Q9UGI9). The assay is described as follows: AMP-dependent Kinase enzyme assay. An in vitro enzyme assay that detects ADP turnover that is directly proportional to AMPK activity. This uses naive AMPK that is activated during the assay with MK-8722. Type of assay: functional. The settings on record: 30 µM.

The target in assay [4] is Sialic acid-binding Ig-like lectin 9 (Homo sapiens) (UniProt Q9Y336). The assay is described as follows: Hs-Siglec9 ALPHAscreen SOP 20170721. The settings on record: 10 µM. For orientation: In Alpha technology, singlet oxygen from a donor bead excites a nearby acceptor bead.
The next assay has as its system Trypanosoma cruzi. The assay is described as follows: Trypanosoma cruzi phosphomannomutase and mannose-1-phosphate guanylyltransferase assay. Type of assay: functional. The settings on record: 10 µM.
For assay [5], the target named is T2, Arginase-2, mitochondrial (Homo sapiens) (UniProt P78540).
T2 sequence (whole entry): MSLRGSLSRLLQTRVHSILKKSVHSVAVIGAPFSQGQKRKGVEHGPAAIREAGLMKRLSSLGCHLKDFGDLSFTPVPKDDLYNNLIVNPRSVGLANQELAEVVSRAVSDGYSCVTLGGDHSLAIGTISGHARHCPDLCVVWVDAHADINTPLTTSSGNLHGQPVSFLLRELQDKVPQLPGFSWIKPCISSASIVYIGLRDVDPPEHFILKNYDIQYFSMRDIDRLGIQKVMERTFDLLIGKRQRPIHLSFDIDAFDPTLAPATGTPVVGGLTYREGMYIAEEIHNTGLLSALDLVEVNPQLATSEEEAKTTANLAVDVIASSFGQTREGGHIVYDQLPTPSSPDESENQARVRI
The assay is described as follows: in vitro enzyme assay to detect the production of urea directly proportional to the activity of Arginase II. Note: in the data most compounds retested in dose-response had high values. Type of assay: functional. As to conditions: 33.3 µM.

In assay [6] the target is T3, Proteasome subunit beta (Trypanosoma cruzi) (UniProt O96673).
T3 sequence (whole entry): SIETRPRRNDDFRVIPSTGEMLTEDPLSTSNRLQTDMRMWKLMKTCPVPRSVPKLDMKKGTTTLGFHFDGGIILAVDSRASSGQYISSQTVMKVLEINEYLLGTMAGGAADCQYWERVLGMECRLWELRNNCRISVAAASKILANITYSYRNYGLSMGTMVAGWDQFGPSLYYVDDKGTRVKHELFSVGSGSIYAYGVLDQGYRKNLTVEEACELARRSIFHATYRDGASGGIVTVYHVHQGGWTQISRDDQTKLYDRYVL
The assay is described as follows: Trypanosoma cruzi proteasome chymotrypsin-like activity (TcProtChymo) assay. Note: in the data most compounds retested in dose-response had high values. Format: functional. The settings on record: 9.37 µM.

For a further assay, the species on record is Homo sapiens. The assay is described as follows: To identify inhibition of the IFN signalling (Jak-Stat) pathway via expression of an eGFP reporter gene under the control of an IFN-stimulated response element (ISRE) containing MxA promoter. Format: functional. As to conditions: 30 µM. (In a reporter assay the amount or activity of a reporter protein is the signal.)

In assay [7] the target is T4, Tyrosyl-tRNA synthetase, putative (Trypanosoma cruzi (strain CL Brener)) (UniProt Q4DSP6).
T4 sequence (whole entry): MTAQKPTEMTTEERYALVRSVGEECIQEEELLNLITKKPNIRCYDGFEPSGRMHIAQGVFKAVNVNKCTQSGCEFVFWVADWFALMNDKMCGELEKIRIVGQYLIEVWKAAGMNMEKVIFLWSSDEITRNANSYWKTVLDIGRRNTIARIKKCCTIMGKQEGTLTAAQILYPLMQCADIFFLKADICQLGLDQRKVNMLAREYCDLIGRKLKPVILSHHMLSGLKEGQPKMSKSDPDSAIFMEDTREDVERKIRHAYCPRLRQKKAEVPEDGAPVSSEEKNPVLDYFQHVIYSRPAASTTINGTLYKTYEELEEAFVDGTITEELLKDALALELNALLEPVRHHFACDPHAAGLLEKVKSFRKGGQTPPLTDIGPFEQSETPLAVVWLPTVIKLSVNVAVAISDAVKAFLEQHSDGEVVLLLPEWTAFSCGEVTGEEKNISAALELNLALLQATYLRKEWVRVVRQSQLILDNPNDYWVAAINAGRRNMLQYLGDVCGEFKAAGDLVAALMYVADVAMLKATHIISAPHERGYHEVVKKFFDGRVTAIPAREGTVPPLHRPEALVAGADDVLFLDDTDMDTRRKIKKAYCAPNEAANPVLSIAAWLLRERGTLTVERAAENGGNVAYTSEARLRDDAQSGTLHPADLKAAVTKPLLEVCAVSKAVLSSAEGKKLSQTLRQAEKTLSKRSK
The assay is described as follows: Trypanosoma cruzi tyrosyl tRNA synthetase (TcYRS) _High Tyrosine SOP. Note: in the data most compounds retested in dose-response had high values. As to conditions: 30 µM. Format: functional.

The target of assay [8] is T4, Tyrosyl-tRNA synthetase, putative (Trypanosoma cruzi (strain CL Brener)). The assay is described as follows: Trypanosoma cruzi tyrosyl tRNA synthetase (TcYRS) SOP. Type of assay: functional. As to conditions: 30 µM.
In assay [9] the target is Chromo domain-containing protein 1 (Saccharomyces cerevisiae (strain ATCC 204508 / S288c) (Baker's yeast)) (UniProt P32657). The assay is described as follows: ScCHD-1 Enzyme Inhibition Assay. Note: in the data most compounds retested in dose-response had high values. Format: functional. The settings on record: 30 µM.
Chromo domain-containing protein 1 (Saccharomyces cerevisiae (strain ATCC 204508 / S288c) (Baker's yeast)), sequence (P32657 whole entry, the tested form may be a part): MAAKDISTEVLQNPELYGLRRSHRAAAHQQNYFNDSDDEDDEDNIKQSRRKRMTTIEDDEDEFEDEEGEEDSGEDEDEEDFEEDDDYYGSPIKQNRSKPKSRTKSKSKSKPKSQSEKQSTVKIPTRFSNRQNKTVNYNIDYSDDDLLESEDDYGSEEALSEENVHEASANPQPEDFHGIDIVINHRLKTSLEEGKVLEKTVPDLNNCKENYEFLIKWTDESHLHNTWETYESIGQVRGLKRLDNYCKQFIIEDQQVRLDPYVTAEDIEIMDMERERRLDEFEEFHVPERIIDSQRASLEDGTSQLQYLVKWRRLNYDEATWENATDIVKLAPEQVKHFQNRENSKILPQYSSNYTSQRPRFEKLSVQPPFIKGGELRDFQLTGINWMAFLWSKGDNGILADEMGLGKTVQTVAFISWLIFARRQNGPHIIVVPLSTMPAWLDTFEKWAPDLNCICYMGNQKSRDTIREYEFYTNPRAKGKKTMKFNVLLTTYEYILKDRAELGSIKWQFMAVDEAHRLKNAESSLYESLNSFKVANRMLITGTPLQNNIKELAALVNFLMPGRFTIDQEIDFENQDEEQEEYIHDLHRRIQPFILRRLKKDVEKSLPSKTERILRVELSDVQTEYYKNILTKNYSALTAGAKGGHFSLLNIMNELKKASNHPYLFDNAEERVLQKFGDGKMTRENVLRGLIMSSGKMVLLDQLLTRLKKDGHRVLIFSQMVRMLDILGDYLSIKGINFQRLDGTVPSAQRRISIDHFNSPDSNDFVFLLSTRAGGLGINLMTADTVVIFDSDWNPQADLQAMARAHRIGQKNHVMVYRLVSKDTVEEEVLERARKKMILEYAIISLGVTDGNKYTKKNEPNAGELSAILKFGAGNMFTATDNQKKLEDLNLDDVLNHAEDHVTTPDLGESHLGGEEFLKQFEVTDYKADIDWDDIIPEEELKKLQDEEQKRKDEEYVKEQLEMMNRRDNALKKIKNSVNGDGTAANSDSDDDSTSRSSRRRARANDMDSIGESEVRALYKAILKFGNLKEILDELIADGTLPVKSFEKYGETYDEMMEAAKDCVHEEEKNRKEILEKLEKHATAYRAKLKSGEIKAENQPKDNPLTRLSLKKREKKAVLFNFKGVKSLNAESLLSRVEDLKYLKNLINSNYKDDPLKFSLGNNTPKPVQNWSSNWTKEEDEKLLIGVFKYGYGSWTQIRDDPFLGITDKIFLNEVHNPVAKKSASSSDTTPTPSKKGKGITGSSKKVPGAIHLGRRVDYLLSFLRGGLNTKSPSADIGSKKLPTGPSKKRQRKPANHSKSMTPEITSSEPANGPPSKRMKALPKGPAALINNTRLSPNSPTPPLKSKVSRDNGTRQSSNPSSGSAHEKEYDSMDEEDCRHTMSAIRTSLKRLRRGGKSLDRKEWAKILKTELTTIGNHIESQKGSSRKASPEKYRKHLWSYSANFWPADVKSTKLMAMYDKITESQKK

Sialic acid-binding Ig-like lectin 9 (Homo sapiens), sequence (Q9Y336 whole entry): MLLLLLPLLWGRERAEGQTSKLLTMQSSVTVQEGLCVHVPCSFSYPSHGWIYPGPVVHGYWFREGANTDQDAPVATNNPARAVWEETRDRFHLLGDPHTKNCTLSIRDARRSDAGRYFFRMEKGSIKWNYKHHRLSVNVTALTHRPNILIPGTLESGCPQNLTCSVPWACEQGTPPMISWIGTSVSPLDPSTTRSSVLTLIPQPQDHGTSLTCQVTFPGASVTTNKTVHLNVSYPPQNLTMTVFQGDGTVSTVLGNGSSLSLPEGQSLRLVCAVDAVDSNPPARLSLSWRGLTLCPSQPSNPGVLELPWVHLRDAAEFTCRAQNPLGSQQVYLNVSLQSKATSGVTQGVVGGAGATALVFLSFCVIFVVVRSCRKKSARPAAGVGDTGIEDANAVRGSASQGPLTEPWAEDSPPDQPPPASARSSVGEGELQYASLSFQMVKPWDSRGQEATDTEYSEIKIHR
Protein translocase subunit SecA (Escherichia coli (strain K12)), sequence (P10408 whole entry): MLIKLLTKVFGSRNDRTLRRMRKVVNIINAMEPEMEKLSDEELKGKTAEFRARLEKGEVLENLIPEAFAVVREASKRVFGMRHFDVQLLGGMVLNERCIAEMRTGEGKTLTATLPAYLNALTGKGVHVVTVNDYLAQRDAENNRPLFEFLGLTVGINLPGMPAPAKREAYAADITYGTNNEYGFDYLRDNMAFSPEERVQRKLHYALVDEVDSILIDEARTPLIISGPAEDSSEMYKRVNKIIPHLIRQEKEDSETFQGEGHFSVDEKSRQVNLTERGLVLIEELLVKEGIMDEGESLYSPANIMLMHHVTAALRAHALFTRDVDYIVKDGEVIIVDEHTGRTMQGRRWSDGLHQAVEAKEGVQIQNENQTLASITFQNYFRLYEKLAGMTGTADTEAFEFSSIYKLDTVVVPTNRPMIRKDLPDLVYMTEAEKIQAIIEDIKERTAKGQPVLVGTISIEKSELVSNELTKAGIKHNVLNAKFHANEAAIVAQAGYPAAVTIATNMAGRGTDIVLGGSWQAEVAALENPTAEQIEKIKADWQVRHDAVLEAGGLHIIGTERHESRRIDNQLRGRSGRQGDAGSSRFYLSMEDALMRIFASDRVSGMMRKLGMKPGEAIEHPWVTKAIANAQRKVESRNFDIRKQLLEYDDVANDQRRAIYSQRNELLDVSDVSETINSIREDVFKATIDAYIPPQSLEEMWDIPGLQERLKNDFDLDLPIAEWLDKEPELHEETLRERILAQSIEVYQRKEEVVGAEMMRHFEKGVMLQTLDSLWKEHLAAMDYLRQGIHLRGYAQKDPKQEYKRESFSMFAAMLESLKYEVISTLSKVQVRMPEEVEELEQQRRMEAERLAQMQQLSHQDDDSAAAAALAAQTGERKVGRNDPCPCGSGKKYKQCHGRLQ

`c1cc(CN2CCCC(c3noc(C4CC4)n3)C2)no1` (stereo unspecified): the Percent Effect is 0.187% in assay [1]; -5.41% in assay [2]; -9.37% in assay [3]; 9.04% in assay [4]; 4.25% with Trypanosoma cruzi; -6.41% in [5]. The Percent Effect is 4.32% in assay [6]; 20.7% in the assay listed under Homo sapiens; 3.45% in [7]; 6.17% in [8]; -4.15% in assay [9].
For `Cc1nc(NC(=O)CN2CCc3c(nc(C(C)C)n3C)C2)sc1C`, the Percent Effect is -3.02% in assay [1]; 5.41% in assay [2]; -2.02% in [3]; 11% in assay [4]; 8.69% in the assay with Trypanosoma cruzi; -1.43% in assay [5]. Moreover, the Percent Effect in assay [6] is 19.8%; in the assay filed under Homo sapiens, 15%; in [7] it was 6.88%; in assay [8] it was 19.5%; in assay [9] it was -1.68%.
Consider `CCS(=O)(=O)N1CCC2(CC1)CC(Oc1ccccn1)CO2` (stereo unspecified), for which the Percent Effect in assay [1] was -0.483%; in assay [2] it was 10.4%; in assay [3], 4.49%; in assay [4], -1.15%; in the assay on Trypanosoma cruzi, -5.23%; in assay [5], 7.1%. The Percent Effect was 11% in assay [6]; 17.8% in the assay listed under Homo sapiens; 2.12% in assay [7]; 3.85% in [8]; -7.08% in assay [9].
With `CCn1cc(CN2C[C@@H]3CCCN3C[C@@H]2CCSC)c(C)n1`, the Percent Effect was -1.75% in [1]; 5.33% in [2]; 8.44% in [3]; 4.09% in [4]; -4.53% in the assay with Trypanosoma cruzi; 2.1% in assay [5]. For the same compound, the Percent Effect in assay [6] came out at 8.37%; in the assay listed under Homo sapiens, 3.9%; in [7], 3.19%; in [8] it was 6.41%; in [9] it was 0.13%.
As to `CCCn1c(C)cc(C(=O)CN2C(=O)c3ccccc3CS2(=O)=O)c1C`, the Percent Effect in assay [1] is 2.47%; in assay [2] it was -18.9%; in [3], -2.92%; in [4], 7.94%; in the assay on Trypanosoma cruzi, 0%; in [5], 1.91%. The Percent Effect in [6] is 14.7%; in the assay filed under Homo sapiens it was 21.2%; in [7], -10.1%; in [8], 0%; in assay [9] it was 8.3%.
Turning to `CCS(=O)(=O)N1CCc2ccc(NC(=O)Nc3cccc(SC)c3)cc21`, the Percent Effect in [1] is -1.43%; in [2], -20.8%; in assay [3] it was 1.15%; in assay [4], 1.13%; with Trypanosoma cruzi, 0.69%; in assay [5], -3.23%. The Percent Effect in [6] is 17.6%; in the assay listed under Homo sapiens, 77.5%; in [7], -48.7%; in [8], -73.1%; in assay [9], -5.8%.
In the case of `CC(C)c1n[nH]c(C2CN(C(=O)c3csnn3)CCO2)n1` (stereo unspecified), the Percent Effect was -2.56% in assay [1]; -7.89% in [2]; -6.16% in assay [3]; 6.92% in [4]; 4.58% in the assay with Trypanosoma cruzi; 1.08% in [5]. In addition, the Percent Effect was 0.592% in assay [6]; -2.95% in the assay listed under Homo sapiens; 3.45% in assay [7]; 6.17% in assay [8]; -3.21% in assay [9].
`Cc1cc(CN2CCOC(CN(C)c3cccnn3)C2)no1` (stereo unspecified): the Percent Effect in [1] was -4.31%; in assay [2] it was 0%; in assay [3] it was 18.6%; in assay [4], -5.84%; in the assay on Trypanosoma cruzi, 3.23%; in assay [5], -0.21%. Also, the Percent Effect in assay [6] is 6.39%; in the assay filed under Homo sapiens, 1.91%; in assay [7], 0.952%; in [8], 2.35%; in [9], -18.6%.
For `Cc1nnc(CN2CCN(CCOc3ccccc3C#N)CC2)n1C`, the Percent Effect in assay [1] was -5%; in assay [2], 13.2%; in assay [3] it was -7.44%; in assay [4] it was 8.94%; in the assay on Trypanosoma cruzi it was 5.7%; in assay [5], 1.44%. Further, the Percent Effect was 7.87% in assay [6]; 5.78% in the assay listed under Homo sapiens; 3.45% in assay [7]; 16.1% in [8]; -3.26% in assay [9].
Take `Cc1nnc(NCc2ccccc2Cl)c(C#N)c1C`: the Percent Effect in assay [1] is -1.72%; in assay [2], -29.7%; in assay [3], -32.4%; in assay [4], -2.89%; with Trypanosoma cruzi, 2.51%; in assay [5], 1.29%. Further, the Percent Effect amounted to 5.39% in [6]; 26.5% in the assay filed under Homo sapiens; 13.9% in assay [7]; 11% in assay [8]; 5.89% in assay [9].
As for `CCCNC(=O)Nc1cc2c(cc1SC)OCCO2`, the Percent Effect in [1] is -5.72%; in assay [2], 13.5%; in assay [3], -3.48%; in [4], 12.2%; with Trypanosoma cruzi, 2.93%; in [5], 11.2%. The Percent Effect in assay [6] was 10.7%; in the assay listed under Homo sapiens, -1.29%; in assay [7], 8.91%; in assay [8], 8.54%; in assay [9] it was -6.19%.
